Source: PubChem BioAssay AID652039 (The Scripps Research Institute Molecular Screening Center, 2013)
In all, about 370,000 compounds went through this assay and about 3,300 (0.89%) were called active. What follows is part of a selection rich in actives, with near analogues and random picks from the rest. Unmarked numbers belong to inactive results.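 Rule for the calls: active = activation above the mean of all tested compounds plus 3 SD, computed per campaign excluding outliers beyond control limits (cut at about 13% in these data); inactive = the rest.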

These molecules were tested against Kallikrein-7 (Homo sapiens) (UniProt P49862) (assay: activation of human kallikrein-7 proenzyme – biochemical, fluorescence intensity, primary screen (AID 652039)). Details: purified proKLK7, EDANS-DABCYL substrate fluorescence; at 7 µM; stronger effect = higher value; 100% is mature enzyme control, 0% vehicle.
Kallikrein-7 (Homo sapiens), sequence (P49862 whole entry, looked up): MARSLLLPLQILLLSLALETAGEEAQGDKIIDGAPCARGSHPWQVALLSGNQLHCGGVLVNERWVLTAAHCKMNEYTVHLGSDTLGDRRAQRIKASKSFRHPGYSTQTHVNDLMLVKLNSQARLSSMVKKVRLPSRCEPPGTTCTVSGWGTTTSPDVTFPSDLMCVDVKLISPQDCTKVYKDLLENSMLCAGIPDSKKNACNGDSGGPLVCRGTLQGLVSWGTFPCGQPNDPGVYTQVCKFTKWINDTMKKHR

Structure (SMILES) | activation
Cc1sc2nc(SCC(=O)c3ccc(O)c(O)c3)n(Cc3ccco3)c(=O)c2c1C | -0.81%
Cc1cc(C)c2c(NC(=O)C3CC3)nn(C)c2n1 | -0.27%
Cc1cccc(NC(=O)/C=C/c2ccc3c(c2)OCO3)n1 | 6.43%
CN(C)[C@H]1CCN(c2cccc3c2S(=O)(=O)N2CC[C@H](C2)O3)C1 | 0.28%
COc1ccc(S(=O)(=O)N/N=C\c2ccc(OC)c(COc3ccc(C)cc3[N+](=O)[O-])c2)cc1 | 0.18%
CCOc1ccc2[nH]c(=O)c(CN(Cc3nnnn3CCc3ccccc3)CC3CCCO3)cc2c1 (configuration not stated) | -0.26%
COc1ccc(CNC(=O)COC(=O)C2=Cc3ccccc3OC2)cc1 | 31.2% (active)
COC(=O)c1ccccc1Oc1c(F)c(F)nc(N2CCOCC2)c1F | 0.34%
COc1ccccc1NC(=O)C(C)OC(=O)c1ccc(-n2cnnn2)cc1 (configuration not stated) | -0.16%
CC(=O)Nc1ccc(-c2cn3cccnc3n2)cc1 | 64.7% (active)
CCc1cc(=O)oc2cc(C)cc(OC(C)C(=O)O)c12 (configuration not stated) | 3.59%
CCOc1ccc(S(=O)(=O)NCCC(=O)NCC2CCCO2)cc1 (configuration not stated) | 0.66%
FC(F)(F)c1cccc(Cn2ccc3ccc(-c4ccc5ccn(Cc6ccccc6)c5c4)cc32)c1 | -1.25%
Cc1cccc(C)c1NC(=O)C(c1ccccc1)N1CC(=O)Nc2ccccc21 (configuration not stated) | 16.4% (active)
Cc1cc(=O)oc2c3c(cc(OCC(=O)NCCC(=O)N[C@@H](C)C(=O)O)c12)OC(C)(C)CC3 | 47.4% (active)
Cc1cccc(NC(=O)c2ccc3c(=O)n(CC4CCCO4)c(=S)[nH]c3c2)c1 (configuration not stated) | -0.97%
C[C@@H]1ON(C)[C@H]2C[C@H]3c4[nH]c5cccc(-c6ccc7c(c6)OCO7)c5c4CCN3C[C@@H]12 | 0.38%
CS(=O)(=O)N(CC(O)Cn1c2ccccc2c2ccccc21)c1cccc2ccccc12 (configuration not stated) | -1.25%
COc1cccc(NC(=O)COc2cc(C)cc3oc(=O)cc(C)c23)c1 | -0.24%

Structure (SMILES) | activation
CC(C)c1ccc(C(=O)OC2CCOC2=O)cc1 (configuration not stated) | -0.06%
COc1ccc(S[C@]2(C(=O)N(C)C)CC(=O)N(c3ccc(OC)cc3)[C@@H]2c2ccc(OC)cc2)cc1 | 0.22%
COCCCNC(=O)C[C@H]1C[C@@]2(C(=O)OC)C(=C[C@H](C(C)(C)C)O[C@@H]2C)N(Cc2ccc(Cl)cc2Cl)C1=O | -0.25%
COc1ccc(CN(CCN2CCOCC2)C(=O)c2ccc(C)cc2)cc1OC | 0.42%
COc1cccc(CSc2nnc(-c3cccnc3)n2Cc2ccccc2)c1 | -0.18%
COc1cccc(NC(=O)CN(C)C(=O)Cc2ccc(Cl)cc2Cl)c1 | -0.14%
CCN(CC(=O)Nc1c(F)cccc1F)C(=O)c1ccc(-c2ccc(C(C)=O)cc2)o1 | 13.8% (active)
CCCc1cc(=O)oc2c(C)c(OCC(=O)Nc3ccccn3)ccc12 | -0.69%
CCOC(=O)CN1C(=O)C(O)(CC(=O)c2ccccn2)c2ccccc21 (configuration not stated) | 0.64%
O=C1c2ccccc2NC(c2ccccn2)N1NS(=O)(=O)c1ccccc1 (configuration not stated) | 10.7%
COc1ccc(CCNC(=O)Nc2ccc3c(c2)c(=O)n(C)n3C)cc1OC | 33.7% (active)
COc1ccc(-c2cc(-c3nnc(SCC(=O)Nc4cccc5ccccc45)n3N)[nH]n2)cc1 | 0.07%
Cc1cc(C)c2c(n1)nn1c(-n3ccnc3)cc(C)nc21 | 15.7% (active)
CC(=O)C1(C(=O)Nc2nccs2)CC(c2ccccc2C(F)(F)F)=NO1 (configuration not stated) | 1.07%
CC1(C)Oc2ccc3ccc(=O)oc3c2/C(=C/NCCO)C1=O | 0.36%
Cc1nc2ccccn2c(=O)c1NC(=O)c1cccs1 | 0.03%
Cc1cccn2c(=O)c3cc(C#N)c(=NC(=O)c4cccnc4)n(CC4CCCO4)c3nc12 (configuration not stated) | 17.3% (active)
CC(C)c1ccc(C2C(C#N)=C(N)Oc3c2oc(CO)cc3=O)cc1 (configuration not stated) | 0.31%
CC(=O)c1cc(-c2ccc3ccccc3c2)c(=O)n2c1CCC2 | 0.82%

Structure (SMILES) | activation
O=C(O)c1ccc2c3c(cccc13)C(=O)N(OS(=O)(=O)c1ccccc1)C2=O | 105% (active)
CC(c1c[nH]c2ccccc12)c1c(-c2ccccc2)n(C)c2ccccc12 (configuration not stated) | -7.26%
CCOC(=O)[C@]12CCCC=C1N(Cc1ccc(OC)cc1)C(=O)[C@@H]2CC(=O)N1CCOCC1 | -0.23%
CCCCN1CCN(C(=O)c2ccc3c(c2)NC(=O)C(C)(C)O3)CC1 | 0.18%
Nc1[nH]c(/C=C2/CCCCC2n2[nH]c(=O)n(-c3ccccc3)c2=O)c(Cc2ccccc2)[n+]1Cc1ccccc1 (configuration not stated) | -0.08%
COc1ccc(-c2ccnc(SCC(=O)N3CCOCC3)n2)cc1 | 0.01%
CC(=O)N1C(=O)C2(Nc3ccccc3N2)c2ccccc21 | -5.83%
CN(C(=O)COc1ccccc1)c1nnc(-c2ccncc2)s1 | 15.3% (active)
COc1cc(/C=N/N=C(\N)c2nonc2N)cc(OC)c1OC | 0.13%
COc1ccc(-n2c(SCC(=O)NC3CCCC3)nnc2-c2ccncc2)cc1 | 0.32%
Nc1nc2cc(Cl)ccc2n1N | 0.42%
COC[C@@H]1CCCN1c1ccc2c(c1)O[C@H](C)CCN(C1CC1)S2(=O)=O | -0.36%
CCCN(CCC)C(=S)Nc1cc(C(=O)OC)ccc1C(=O)OC | 0.15%
O=c1oc2cc(O)ccc2cc1-c1ccc(F)cc1 | 57.7% (active)
O=C(O)c1ccc2c(c1)C(=O)N(c1ccc(/C=C/C(=O)c3ccccc3)cc1)C2=O | 108% (active)
COCCCn1c(C(=O)NC2CCCCC2)cc2c(=O)n3cccc(C)c3nc21 | -0.55%
COC(=O)[C@]12C[C@H](CC(=O)N3CCN(C(=O)C4CC4)CC3)C(=O)N(CCC3=CCCCC3)C1=C[C@H](C(C)C)O[C@@H]2C1CC1 | 0.25%
COc1ccccc1C(=O)Nc1cccc(C(=O)N2CCOCC2)c1 | 0.2%
COc1cc(C(=O)N2C(=O)c3cccc(N)c3C2=O)cc(OC)c1OC | 50.3% (active)
